# High-throughput results deposited in PubChem by National Center for Advancing Translational Sciences (NCATS).
# Pf growth 96h = Primary qHTS for delayed death inhibitors of the malarial parasite plastid, 96 hour incubation; Potency, µM (highest dose often 28.7 µM), for the others: top-dose activity change, negative = inhibition, usual class: inhibitors; P. falciparum luciferase reporter growth, 96 h; 320,000 tested, 6.9% active; AID 504834, 2011; also: % is scaled to controls: 0 for no effect and ±100 for the full control effect
#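 Erythrocytes infected with luciferase-expressing P. falciparum were dispensed at 2% hematocrit and 0.05% parasitemia (final), then incubated with compounds 96 hours at 37 C in 5% CO2. Luminescence after detection reagent addition reported growth.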
# Pf growth 48h = Primary qHTS for delayed death inhibitors of the malarial parasite plastid, 48 hour incubation. P. falciparum luciferase growth in erythrocytes, 48 h. Potency, µM (series often up to 28.7 µM), without a hit: at the highest dose activity change, negative = inhibition, hits mostly inhibitors. 310,000 tested, 5.9% active. AID 504832, 2011; also: % is scaled to controls: 0 for no effect and ±100 for the full control effect
#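 Luminescence readout; reporter = integrated firefly luciferase in P. falciparum. RBC culture at 2% hematocrit, 0.1% parasitemia final, 37 C/5% CO2; decreased signal taken as growth inhibition.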
# AMA1 RON2 block = qHTS for Inhibitors of AMA1-RON; Towards Development of Antimalarial Drug Lead: Primary Screen | 360,000 tested, 0.2% active | AID 720542, 2013 | AlphaScreen AMA1-biotinylated RON2 peptide binding | Plasmodium falciparum AMA1 (3D7) - RON2 peptide interaction | Potency, µM (top dose mostly 58.2 µM), without a hit: top-dose activity change, negative = inhibition, actives largely listed as inhibitors;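 also: 0% = vehicle wells and -100% = peptide control; nearly all actives have a fitted effect of over 45% in size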
#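 AMA1 (3D7) with his tag at 25 nM final met compounds first, then biotinylated RON2 peptide at 25 nM; detection used donor plus acceptor beads, 10 µg/mL apiece, read by AlphaScreen after 30 min at room temperature.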
# SARS PLpro yeast = qHTS of Yeast-based Assay for SARS-CoV PLP; 330,000 tested, 0.19% active; S. cerevisiae expressing SARS-CoV PLpro, growth rescue; AID 485353, 2010; Potency, µM (titrated, usually from 32.9 µM), for inactives: at the highest dose activity, positive = growth rescue, usual class: activators; calls by dose curve; also: 0% is about no effect; nearly all actives have a fitted effect of over 55% in size
# Active calls of the source: *; u = inconclusive; x = no result shown; [ ] = remark or other dose. Most compounds without a hit are left out; they make up all but 9.4% or so of the library. Unless noted, calls follow the shape of the dose curve; as a rule, active = well fitted curve in the direction sought with a large enough effect; inconclusive = small, poorly fitted or top-dose-only effect, or another doubt; inactive = no such curve, though single readings can be large; an effect the other way counts as inactive or inconclusive. Potency is read from the fitted curve at half-maximal effect.
SMILES,Pf growth 96h,Pf growth 48h,AMA1 RON2 block,SARS PLpro yeast
CCOc1ccc(NC(=S)N2CCC(C(N)=O)CC2)cc1,3%,10%,-17%,1%
CCC1CN(C(=O)N2CCC(C(=O)NCc3ccccc3OC)CC2)c2ccccc2O1 (stereo unspecified),13µM*,u,-3%,-3%
CC(C)(C)NC(=O)CN(Cc1cccnc1)C(=O)c1csnn1,-17%,19%,-2%,14%
Cc1ccc(NC(=O)Nc2cccnc2)cc1NC(=O)Nc1cccnc1,u,9.3µM*,-8%,1%
COc1ccc(NC(=O)CN(C)C(=O)c2ccc(-c3ccccc3Cl)o2)cc1,0.33µM*,0.37µM*,-3%,-5%
CC(=O)Nc1ccc(OCC(O)Cn2c(C(C)C)nc3ccccc32)cc1 (stereo unspecified),2.3µM*,-1%,-10%,0%
O=C(N/N=C/c1ccc[nH]1)c1ccc(COc2cccc3cccnc23)cc1,u,10µM*,14%,0%
O=[N+]([O-])c1ccc2sc(SCc3nc4ccccn4c3Br)nc2c1,-83%,4%,x,10%
Cc1ccccc1OC1C(=O)N(CC2CCCO2)C1c1ccc2c(c1)OCO2 (stereo unspecified),4%,u,-8%,-1%
Cc1cc(NC(=O)c2cccc(S(=O)(=O)N3CCCC3)c2)no1,-1%,6%,0%,-1%
C[n+]1c(-c2ccccc2)cc(-c2ccc(O)cc2)cc1-c1ccccc1,2.1µM*,u,0%,2%
COc1ccc(Nc2ncnc3ccc([N+](=O)[O-])cc23)c(OC)c1,u,u,3%,0%
COc1cccc(NC(=O)Nc2cc(C(=O)NC(C)C)ccc2N2CC3CC(C2)c2cccc(=O)n2C3)c1 (stereo unspecified),-9%,12µM*,9%,-4%
CCCC(=O)Nc1cc(-c2nnc(OC)c3ccccc23)ccc1N1CCOCC1,x,x,3%,x
CC(C)Cn1cnc2c1c(=O)n(CC(=O)NC(=O)NC(C)(C)C)c(=O)n2Cc1ccccc1,u,2.9µM*,-1%,2%
CCOC(=O)c1[nH]c(=O)c2ccccc2c1O,-1%,33%,8%,-14%
CCc1c(C)nc(Nc2nc(C)c3cc(OC)ccc3n2)[nH]c1=O,-19%[5.75 µM],u,-2%,8%
Cc1oc(-c2ccc(Cl)cc2)nc1CSCC(=O)NC1CCN(Cc2ccccc2)CC1,15µM*,24%,-3%,u
CC1=NN(c2ccccc2)C(=O)C1N=Nc1ccc(C)cc1 (stereo unspecified),10µM*,24%,x,1%
COc1cc(C2=NOC(C(=O)NCc3ccc(F)cc3)C2)cc(OC)c1OC (stereo unspecified),x,u,3%,1%
Clc1cccc(-c2ccnc3nc(-n4cccc4)nn23)c1,-46%,0%,-10%,-6%
COc1ccc(S(=O)(=O)Nc2c(NC3CCCCC3)c3ccccc3oc2=O)cc1Cl,-25%,16%,-13%,4%
CCOC(=O)C1CCN(S(=O)(=O)c2ccc(Cl)nc2)CC1,-17%,42%,-8%,-1%
CC(=O)Nc1ccc(NC2CCCCC2NS(=O)(=O)c2ccccc2)cc1 (stereo unspecified),8.3µM*,-5%,-6%,1%
CN(Cc1ccccc1F)c1nc(-c2cccs2)nc2ccccc12,-4%,9.3µM*,-7%,-52%
SMILES,Pf growth 96h,Pf growth 48h,AMA1 RON2 block,SARS PLpro yeast
CCOc1cc(CNc2ncn[nH]2)ccc1OCC(=O)NC(C)(C)C,44%,-22%,-7%,1%
Cc1nn(C)cc1S(=O)(=O)N1CCN(c2cccc(Cl)c2)CC1,u,-16%,2%,-6%
CCOC(=O)Nc1ccc2c(c1)N(C(=O)CN1CCN(CCO)CC1)c1ccccc1CC2,12µM*,u,33%,15%
Cc1cccc(OCC(=O)Nc2ccccc2C(F)(F)F)c1,31%,41%,-18%,29%
CC(Oc1ccc(-c2ccccc2)c(F)c1)c1ccn(S(=O)(=O)c2ccc(Br)cc2)n1 (stereo unspecified),10µM*,u,-7%,-6%
COC(=O)Nc1ccc(S(=O)(=O)N2CCCC(C(=O)Nc3cccnc3)C2)cc1 (stereo unspecified),u,x,9%,-7%
Cc1ccc([C@H]2C[C@@H](O)[C@H](n3cc(C4CC4)nn3)CN2CC2CCCCC2)cc1,x,x,-26%,x
CC(=O)Nc1ccc(OCC(O)CN2CCN(c3ccc(Cl)cc3)CC2)cc1 (stereo unspecified),u,u,15%,1%
O=C(COC(=O)CNC(=O)c1cccc(OC(F)F)c1)NCc1ccc2c(c1)OCO2,x,x,-8%,-3%
Cc1ccc(CNC(=O)CSc2nc3ccccc3c(=O)n2CC2CCCO2)cc1 (stereo unspecified),x,x,13%,-6%
CN(C)c1ccc(C(CN)c2c[nH]c3ccccc23)cc1 (stereo unspecified),u,9.3µM*,u,-3%
CCc1ccc(O)c(-c2cc(C(=O)Nc3cccnc3)[nH]n2)c1,0.41µM*,u,104%,-2%
Cc1ccc2[nH]c(=O)c3cc(C(=O)N(CCCOC(C)C)Cc4ccco4)sc3c2c1,5.9µM*,x,-7%,-7%
Cc1nc(C)c(-c2ccc(SCc3cccc(F)c3)nn2)s1,63%,-2%,-4%,-7%
COc1ccc(CNC(=O)C2Cc3c(-c4cccc(F)c4)ccnc3O2)cc1OC (stereo unspecified),x,x,-22%,x
O=C(CSc1nc2cc(Cl)c(Cl)cc2[nH]1)c1ccc2c(c1)OCO2,4.7µM*,4.1µM*,85%,-1%
COC(=O)/C(=C\c1cc(OC)c(OC)c(OC)c1)c1nc2ccccc2[nH]1,0%,u,37%,5%
CC1CCCC(NC(=O)COC(=O)c2ccc([N+](=O)[O-])o2)C1C (stereo unspecified),x,x,-1%,0%
CCCc1ccc(OCc2ccc(C(=O)N3CCCC3)o2)cc1,23%,10µM*,-15%,-12%
Cc1cc(N/C=C\c2nnnn2-c2ccccc2)no1,65%,-9%,5%,17%
Cc1ccn2c(NC3CCCCC3)c(-c3ccc(SC4CCCCC4)cc3)nc2c1,x,x,-2%,x
CCN(CCn1cccn1)Cc1nc(Cc2cccc(F)c2)no1,u,0%,7%,1%
COc1ccc(CCNS(=O)(=O)c2ccccc2[N+](=O)[O-])cc1OC,-9%,-19%,4%,-10%
Cc1cc(C)cc(OC(C)C(=O)Nc2ccc3c(c2)n(C)c(=O)n3C)c1 (stereo unspecified),0.93µM*,-6%,0%,-8%
Oc1ccccc1CN1CCN(C(O)(c2ccccc2)c2ccccc2)CC1,5.2µM*,5.9µM*,-13%,u
COC(=O)C1=C(C(=O)OC)[C@@H]2N(C)c3ccc(OC)cc3[C@@]23C[C@@H](C(=O)OC)N(C(=O)c2ccco2)C3=N1,x,x,-12%,x
CC(C)(C)c1nc2c(Br)cc(Br)cc2c(=O)o1,0.37µM*,12%,-13%,-9%
C/C(=N/OCC(=O)Nc1ccccc1)c1cccs1,50%,87%,4%,7%
COc1ccccc1Nc1ccc2c(O)cc(S(=O)(=O)O)cc2c1,x,x,20µM*,x
